From PubChem
KKLEB cytotox: CF airway cell cytotoxicity counter-screen. activity change (cytotoxicity), % at 5 µM. AID 602141. KKLEB CF airway cells viability, ATPlite luminescence, overnight; stronger effect = lower value; cells stimulated with P. aeruginosa culture filtrate. 360,000 tested, 0.36% active;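 active = corrected activity change at or below -50% at 5 µM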
LGR2 inh: Drosophila LGR2 receptor signaling inhibition; 380,000 tested, 0.35% active; AID 720647; inhibition, % at 9.99 µM; HEK293 LGR2, CRE-luciferase, bursicon-stimulated, 4 h;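 active = drop in luminescence signal, shown as inhibition above about 50% in the replicate tests, limit read from the data, passing the limit was not always enough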;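 also: agonist challenge used bursicon conditioned medium at about half maximal strength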
PAX8 inh HTS: inhibitors of PAX8 transcriptional activity in RMG-I cells; RMG-I TPO-luciferase reporter, SteadyGlo, 24 h; inhibition, % at 12.6 µM; 360,000 tested, 1.2% active; AID 652154;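 active = mean replicate inhibition at least 60% with every replicate also reaching 60%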;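 also: luciferase light reporting Pax8 driven TPO promoter activity; plate controls were median of neutral control wells for no effect and mitoxantrone controls for full effect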
EWS-Fli block: inhibitors of EWS/Fli oncoprotein transcriptional activity; AID 651661; 350,000 tested, 0.67% active; A673 NR0B1-luciferase reporter, viability-normalised; inhibition, % at 12.6 µM;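 active = mean inhibition of at least 50% after viability correction, with every replicate also passing that limit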;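 also: firefly luciferase signal divided by Alamar Blue viability fluorescence both relative to DMSO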
CF NFkB block: inhibitors of cystic fibrosis induced NF-kB; KKLEB NF-kB-GFP reporter, PAF-induced, GFP fluorescence overnight; inhibition, % at 5 µM; 360,000 tested, 0.86% active; AID 588850;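 active = at least 50% inhibition at 5 µM, scaled per plate between neutral and stimulator controls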;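 also: PAF is a Pseudomonas aeruginosa culture filtrate used as stimulus; plate controls were PAF-stimulated DMSO wells for no effect and unstimulated DMSO wells for full effect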
Shn3 3UTR inh: Schnurri-3 reporter inhibition in Clone20 osteoblasts | Clone20 osteoblast Shn3 3'UTR firefly luciferase, 24 h | inhibition, % at 12.5 µM | 360,000 tested, 0.52% active | AID 588674;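 active = mean inhibition of at least 75% with every replicate also reaching 75%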;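 also: 0% = median of neutral control wells and 100% = pilot-screen positive control compound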
Starred values were filed as active, the others as inactive. An excerpt weighted towards active compounds, which were near 2% of everything screened.

CCC(c1nnnn1Cc1ccccc1)N1CCC(n2c(=O)[nH]c3ccccc32)CC1 (stereo unspecified) was read as KKLEB cytotox -71*, LGR2 inh 32, PAX8 inh HTS 88*, EWS-Fli block 7, CF NFkB block 99* and Shn3 3UTR inh 32.
CC1=CC2/C=C(\C)CCC(O)C(O)/C=C/C(=O)C23C(=O)NC(CC(C)C)C3C1C (stereo unspecified) was read as KKLEB cytotox -64*, CF NFkB block 92* and Shn3 3UTR inh 99*.
Screening COC(COC(N)=O)C1=C(N2CC2)C(=O)C(C)=C(N2CC2)C1=O (stereo unspecified) returned KKLEB cytotox -37, LGR2 inh 8, PAX8 inh HTS 12, EWS-Fli block -2, CF NFkB block 89* and Shn3 3UTR inh 70.
`CCCN1[C@@H]2c3ccc(-c4ccc(OC)cc4)c(=O)n3C[C@H]1[C@H](CO)[C@H]2C(=O)OC` gave LGR2 inh -1, PAX8 inh HTS 8 and EWS-Fli block -4.
Screening O=C(OC1CCN(CCCl)CC1)C(c1ccccc1)c1ccccc1 returned KKLEB cytotox 44, LGR2 inh 5, PAX8 inh HTS -11, EWS-Fli block -3, CF NFkB block 1 and Shn3 3UTR inh 93*.
`CN1CC=C(c2c[nH]c3ccccc23)CC1` gave KKLEB cytotox -6, LGR2 inh 2, PAX8 inh HTS 17, EWS-Fli block 8, CF NFkB block 8 and Shn3 3UTR inh 8.
Screening COC(=O)C1=C(c2ccc(OCc3ccccc3)cc2)C[C@@H]2CC[C@H]1N2C(=O)NCCCCc1ccccc1 returned KKLEB cytotox -4, LGR2 inh 9, PAX8 inh HTS 62*, EWS-Fli block 11, CF NFkB block -5 and Shn3 3UTR inh 82.
Screening CC[n+]1c(/C=C/N(C)c2ccccc2)sc2ccc(Cl)cc21 returned KKLEB cytotox -45, LGR2 inh 12, CF NFkB block 27 and Shn3 3UTR inh 92*.
CCN(CC)c1ccc(/C=C/[N+](=O)[O-])cc1 was read as KKLEB cytotox -14, LGR2 inh 30, PAX8 inh HTS -14, EWS-Fli block 7, CF NFkB block -11 and Shn3 3UTR inh 16.
CC[n+]1c(/C=C/C=C/c2ccc(N(C)C)cc2)sc2ccccc21 was read as KKLEB cytotox 18, LGR2 inh 36, PAX8 inh HTS 80*, EWS-Fli block 23, CF NFkB block -26 and Shn3 3UTR inh 84.
Screening COC(=O)[C@H]1[C@H](CO)[C@H]2Cn3c(ccc(C4=CCCCC4)c3=O)[C@@H]1N2Cc1cccnc1 returned LGR2 inh -3, PAX8 inh HTS 3 and EWS-Fli block -2.
`O=C(Cc1ccccc1)N1C[C@H]2[C@@H](c3ccccc31)[C@@H](CO)N2Cc1ccccc1` gave LGR2 inh -13, PAX8 inh HTS 5 and EWS-Fli block 8.
For COc1cc2c(cc1OC)C1C(=O)c3ccc4c(c3OC1CO2)CC(C(C)C)O4 (stereo unspecified) the results were KKLEB cytotox 11, LGR2 inh 19, PAX8 inh HTS 26, EWS-Fli block 23, CF NFkB block 9 and Shn3 3UTR inh 85*.
N=c1c2c(n(Cc3ccc(Cl)cc3Cl)c3c1CCC3)CCCC2 was read as KKLEB cytotox 7, CF NFkB block -7 and Shn3 3UTR inh 86*.
For COc1cccc(OC)c1C1=NCC(=O)Nc2c1oc1ccc(Br)cc21 the results were KKLEB cytotox 4, LGR2 inh -3, PAX8 inh HTS 76*, EWS-Fli block 47, CF NFkB block 21 and Shn3 3UTR inh -3.
COC(=O)[C@H]1[C@H](CO)[C@H]2Cn3c(ccc(/C=C/c4ccccc4)c3=O)[C@@H]1N2C(=O)C1CCC1 was read as LGR2 inh 5 and EWS-Fli block -8.
`CCc1nc2ccc(Br)cc2c(=O)n1-c1ccccc1C(F)(F)F` gave KKLEB cytotox -7, LGR2 inh -5, PAX8 inh HTS 18, CF NFkB block 10 and Shn3 3UTR inh -16.
`O=C(Cc1cccnc1)N1CCCCN2[C@H](CO)[C@@H](c3ccc(C#CC4CC4)cc3)[C@@H]2C1` gave PAX8 inh HTS 2 and EWS-Fli block 7.
Screening COC(=O)[C@@H]1[C@@H](CO)[C@@H]2Cn3c(ccc(-c4ccccc4)c3=O)[C@H]1N2CC1CCCC1 returned LGR2 inh 12 and EWS-Fli block -2.
Screening Nc1cc(Cl)c2nonc2c1[N+](=O)[O-] returned KKLEB cytotox -76*, LGR2 inh 5, PAX8 inh HTS 76*, CF NFkB block 76* and Shn3 3UTR inh 95*.
COc1ccc(-c2ccc([C@@H]3[C@H]4CN(C(=O)Cc5ccccc5)CCCCN4[C@H]3CO)cc2)cc1 was read as LGR2 inh -7 and PAX8 inh HTS -3.
Screening O=Cc1cn(Cc2cccc([N+](=O)[O-])c2)c2ccccc12 returned KKLEB cytotox -40, LGR2 inh 87*, PAX8 inh HTS 32, EWS-Fli block 7, CF NFkB block 38 and Shn3 3UTR inh 34.
COc1ccc(C(=O)N/N=C/C23CC[C@@H](O)CC2(O)CC[C@@H]2[C@@H]3CCC3(C)C(C4=CC(=O)OC4)CCC23O)cc1 (stereo partly specified) was read as KKLEB cytotox 23, LGR2 inh 17, PAX8 inh HTS -16, EWS-Fli block 11, CF NFkB block -16 and Shn3 3UTR inh -1.
`CCOC(=O)[C@]12Cc3cc(OC)ccc3[C@H]1N(C1CCCCC1)C(=O)c1cc(OC)ccc12` gave LGR2 inh 51*, PAX8 inh HTS 44 and EWS-Fli block 19.
Screening COc1ccc(C#Cc2ccc([C@@H]3[C@H]4CN(C(=O)Cc5ccncc5)CCCCN4[C@H]3CO)cc2)cc1 returned LGR2 inh 4 and PAX8 inh HTS 0.
Screening CCCN1[C@@H]2c3ccc(-c4ccccc4)c(=O)n3C[C@H]1[C@H](CO)[C@H]2C(=O)OC returned LGR2 inh -8, PAX8 inh HTS 3 and EWS-Fli block 5.
`COc1cc(O)cc2c1C(=O)OC(C)CCCC(=O)CCC/C=C\2` (stereo unspecified) gave KKLEB cytotox -17, LGR2 inh -4, PAX8 inh HTS -12, EWS-Fli block -2, CF NFkB block 22 and Shn3 3UTR inh 14.
O=C(Cc1ccccc1)N1CCCCN2[C@@H](CO)[C@H](c3ccc(-c4ccccc4)cc3)[C@@H]2C1 was read as LGR2 inh 14 and PAX8 inh HTS -17.
C/C=C(\C)C(=O)N[C@@H](c1ccccc1)[C@@H](O)C(=O)O[C@H]1C[C@@]2(O)[C@@H](OC(=O)c3ccccc3)C3[C@](C)(C(=O)[C@H](O)C(=C1C)C2(C)C)[C@@H](O)C[C@H]1OC[C@@]31OC(C)=O (stereo partly specified) was read as KKLEB cytotox -12, LGR2 inh 19, EWS-Fli block 57*, CF NFkB block 13 and Shn3 3UTR inh 2.
For Cc1ccc(/C=C2\C(=O)NC(=S)N(c3ccc(F)cc3)C2=O)s1 the results were KKLEB cytotox -1, LGR2 inh -23, PAX8 inh HTS -113, EWS-Fli block 20, CF NFkB block -45 and Shn3 3UTR inh 35.
